Laboratory results: PubChem BioAssay (EPA / NIEHS)
Records with an inconclusive call do not appear. Active and inactive are the calls of the source. Rule for the calls, unless noted: active = hit-call score of the fitted dose curve at least 0.9, where 1 is the maximum; inactive = score below 0.9.

Assays:
[1] = CCTE_Shafer_MEA_acute_burst_number: CCTE's Neural Acute Assay for Single-Electrode Bursts, Shafer Lab (AID 2284013)
Procedure, shortened: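 Rat cortical cultures, DIV 13/15; 40 min baseline, then 40 min with compound 0.03-40 uM, 37 C. Spikes: 300-5000 Hz band-pass, threshold 8x rms noise. Readout = % change in single-electrode bursts vs baseline, loss-of-signal fit.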

[2] = CCTE_Shafer_MEA_acute_per_burst_spike_number_mean: CCTE's Neural Acute Assay for Average Number of Spikes Per Burst, Shafer Lab (AID 2284015);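 note: hits are decreases in mean spikes per burst versus baseline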
Procedure, shortened: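 Primary rat cortical neurons on 48-well MEA plates, treated on DIV 13 or 15 at 0.03-40 uM. Spontaneous activity recorded 40 min before and 40 min after compound at 37 C; percent change in mean spikes per single-electrode burst per well, fitted in the loss direction versus DMSO.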

[3] = CCTE_Shafer_MEA_acute_burst_percentage_mean: CCTE's Neural Acute Assay for Percentage of Spikes in a Burst, Shafer Lab (AID 2284017);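 for AC50: curve fitted for loss of signal so potency reflects decreased burst percentage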
Procedure, shortened: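 Primary rat cortical neurons on 16-electrode MEA wells; 40 min baseline recorded at DIV 13 or 15, then 40 min after compound (0.03-40 uM) at 37 C. Well-mean fraction of spikes in single-electrode bursts; percent change from baseline, DMSO as negative control.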

[4] = CCTE_Shafer_MEA_acute_burst_percentage_std: CCTE's Neural Acute Assay for Standard Deviation of Burst Percentage, Shafer Lab (AID 2284018);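 note: fitted in the negative direction so actives lower burst percentage SD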
Procedure, shortened: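 Primary rat cortical neurons on 16-electrode MEA wells were recorded 40 min at baseline (DIV 13 or 15), then 40 min after compound (0.03-40 uM), at 37 C. Well value is SD across electrodes of spikes-in-bursts/total spikes; endpoint is percent change, DMSO-referenced.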

[5] = CCTE_Shafer_MEA_acute_per_network_burst_spike_number_mean: CCTE's Neural Acute Assay for Average Number of Spikes in a Network Burst, Shafer Lab (AID 2284019);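 for AC50: curve fitted for loss of signal so actives reduce spikes per network burst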
Procedure, shortened: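 Primary rat cortical neurons on 16-electrode MEA wells, DIV 13 or 15, 37 C; 40-min baseline then 40-min recording with compound (0.03-40 uM). Spikes per network burst (total spikes/number of bursts) expressed as percent change from baseline, DMSO reference.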

[6] = CCTE_Shafer_MEA_acute_per_network_burst_spike_number_std: CCTE's Neural Acute Assay for Standard Deviation of Number of Spikes in a Network Burst, Shafer Lab (AID 2284020);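 note: fitted for decrease in spike-number SD versus DMSO so actives lower it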
Procedure, shortened: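 Primary rat cortical neurons on 48-well MEAs (16 electrodes/well) recorded at DIV 13 or 15: 40-min baseline, then 40 min with compound (0.03-40 uM), 37 C. Value is percent change in SD of spikes per network burst, relative to DMSO.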

[7] = CCTE_Shafer_MEA_acute_per_network_burst_electrodes_number_mean: CCTE's Neural Acute Assay for Mean Number of Electrodes in a Network Burst, Shafer Lab (AID 2284021);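 note: curves fitted for decreases only so hits reduce electrodes per burst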
Procedure, shortened: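 Rat primary cortical neurons on 16-electrode MEA wells were recorded 40 min at baseline on DIV 13 or 15, then 40 min after compound (0.03-40 uM), at 37 C. Value is percent change per well, fitted in loss direction versus DMSO.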

[8] = CCTE_Shafer_MEA_acute_cross_correlation_area: CCTE's Neural Acute Assay for Area of Cross Correlation, Shafer Lab (AID 2284024);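 note: area under pooled inter-electrode spike cross-correlation near zero lag as percent change from own baseline; curves fitted for loss of cross-correlation area so actives lower synchrony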
Procedure, shortened: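 Primary rat cortical neurons on 48-well MEA plates (16 electrodes/well) were recorded 40 min at baseline on DIV 13 or 15, then 40 min with compound (0.03-40 uM) at 37 C; cross-correlation area expressed as percent change from baseline.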

[9] = CCTE_Shafer_MEA_acute_cross_correlation_HWHM: CCTE's Neural Acute Assay for Cross Correlation at Half Width at Half Maximum, Shafer Lab (AID 2284026);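 note: percent change per well from pre-dose baseline in spike cross-correlogram half width; hits are a decrease in cross-correlogram half width relative to DMSO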
Procedure, shortened: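 Primary rat cortical neurons on 16-electrode MEA wells; 40-min baseline on DIV 13 or 15, then 40-min recording with compound (0.03-40 uM) at 37 C. HWHM of spike cross-correlogram expressed as percent change from baseline per well, DMSO reference.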

[10] = target: Estrogen receptor (Homo sapiens) (UniProt P03372); test: CCTE_Deisenroth_AIME_96WELL_LUC_Active: CCTE's 96-well Estrogen Receptor Transactivation Assay with AIME metabolic competence (ERTA luciferase; metabolism positive), Deisenroth Lab (AID 2284023; active = hit-call score of the fitted dose curve at least 0.9, where 1 is the maximum)
Estrogen receptor (Homo sapiens), sequence (P03372 whole entry, looked up): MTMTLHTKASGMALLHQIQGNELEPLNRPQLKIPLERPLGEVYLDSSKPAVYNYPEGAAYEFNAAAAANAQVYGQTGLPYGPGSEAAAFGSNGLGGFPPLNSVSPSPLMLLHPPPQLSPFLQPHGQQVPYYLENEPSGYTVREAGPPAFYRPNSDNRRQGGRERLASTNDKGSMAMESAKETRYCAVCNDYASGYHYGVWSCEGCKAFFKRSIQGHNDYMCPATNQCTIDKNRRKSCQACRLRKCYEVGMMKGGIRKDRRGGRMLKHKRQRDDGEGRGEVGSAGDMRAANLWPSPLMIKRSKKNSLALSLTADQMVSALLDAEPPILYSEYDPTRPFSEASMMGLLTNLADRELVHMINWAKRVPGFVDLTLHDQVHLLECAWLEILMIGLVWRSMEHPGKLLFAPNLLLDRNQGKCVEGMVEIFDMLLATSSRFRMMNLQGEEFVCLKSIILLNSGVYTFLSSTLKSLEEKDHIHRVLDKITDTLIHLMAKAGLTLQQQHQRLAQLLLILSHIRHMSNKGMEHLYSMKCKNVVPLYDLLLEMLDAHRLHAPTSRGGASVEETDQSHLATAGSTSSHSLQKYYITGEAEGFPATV
Procedure, shortened: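 Chemicals pre-incubated 2 h with alginate-immobilized phenobarbital/beta-naphthoflavone-induced male Sprague Dawley rat liver S9, then medium transferred to VM7Luc4E2 cells for 24 h luciferase read-out. 10-point series 0.002 - 200 uM; fitted relative to 17beta-estradiol.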

[11] = target: Estrogen receptor (Homo sapiens) (UniProt P03372); test: CCTE_Deisenroth_AIME_96WELL_LUC_Inactive: CCTE's 96-well Estrogen Receptor Transactivation Assay without AIME metabolic competence (ERTA luciferase; metabolism negative), Deisenroth Lab (AID 2284025; active = hit-call score of the fitted dose curve at least 0.9, where 1 is the maximum)
Procedure, shortened: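 VM7Luc4E2 breast cells, luciferase read 24 h after dosing with medium pre-incubated 2 h on alginate-water lids (metabolism negative). 10-point series 0.002–200 uM, single technical replicate, n≥4; fit relative to 17beta-estradiol.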

[12] = CCTE_Deisenroth_AIME_96WELL_CTox_Active: Cytotoxicity Assessment (CTOX) in CCTE's 96-well Estrogen Receptor Transactivation Assay with AIME metabolic competence (metabolism positive), Deisenroth Lab (AID 2284028; active = hit-call score of the fitted dose curve at least 0.9, where 1 is the maximum)
Procedure, shortened: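 Chemicals (0.002–200 uM) were first incubated 2 h with alginate-immobilized phenobarbital/beta-naphthoflavone-induced male rat liver S9; conditioned medium then went onto VM7Luc4E2 cells for 24 h, with viability read by protease-substrate fluorescence, fitted bidirectionally.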

[13] = CCTE_Deisenroth_AIME_96WELL_CTox_Inactive: Cytotoxicity Assessment (CTOX) in CCTE's 96-well Estrogen Receptor Transactivation Assay without AIME metabolic competence (metabolism negative), Deisenroth Lab (AID 2284029; active = hit-call score of the fitted dose curve at least 0.9, where 1 is the maximum)
Procedure, shortened: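 Chemicals (10-point series, 0.002-200 uM) were incubated 2 h with alginate-water microspheres lacking S9. The conditioned medium was then transferred onto VM7Luc4E2 cells for 24 h. Viability was measured by protease-substrate cleavage to a fluorescent probe, with loss of signal fitted bidirectionally; n≥4 experimental replicates.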

[14] = CCTE_Harrill_HTTr_CellCount_MCF7: CCTE's Cell Proliferation Assessment for the High-Throughput Transcriptomics (HTTr) Platform, Harrill Lab (AID 2284012; active = hit-call score of the fitted dose curve at least 0.9, where 1 is the maximum;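 note: cells exposed to compound for six hours; intended direction is loss of nuclei count meaning fewer cells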)
Procedure, shortened: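 MCF-7 cells were exposed for 6 h to an eight-point dilution series; Hoechst-labeled nuclei were counted by high content imaging. Curves were fitted bidirectionally against DMSO as negative control and baseline, with signal loss indicating reduced cell count.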

[15] = target: Estrogen receptor (Homo sapiens) (UniProt P03372); test: CCTE_Deisenroth_AIME_384WELL_LUC_Active: CCTE's 384-well Estrogen Receptor Transactivation Assay with AIME metabolic competence (ERTA luciferase; metabolism positive), Deisenroth Lab (AID 2284030; active = hit-call score of the fitted dose curve at least 0.9, where 1 is the maximum)
Procedure, shortened: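 Test chemicals (10-point series, 0.002 - 200 uM) were preincubated 2 hours with alginate-immobilized phenobarbital/beta-naphthoflavone-induced male Sprague Dawley rat liver S9; conditioned medium then went onto VM7Luc4E2 breast cells for 24 hour. Luciferase gain-of-signal fitted relative to 17beta-estradiol.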

[16] = CCTE_Deisenroth_AIME_384WELL_CTox_Active: Cytotoxicity Assessment (CTOX) in CCTE's 384-well Estrogen Receptor Transactivation Assay with AIME metabolic competence (metabolism positive), Deisenroth Lab (AID 2284037; active = hit-call score of the fitted dose curve at least 0.9, where 1 is the maximum;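 note: activity means signal loss indicating cell death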)
Procedure, shortened: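 VM7Luc4E2 breast cells received medium pre-incubated 2 h with chemical over alginate microspheres holding induced male Sprague Dawley rat liver S9; viability read 24 h later by protease-substrate fluorescence. Loss of signal, bidirectional fit, 0.002–200 uM.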

[17] = target: Estrogen receptor (Homo sapiens) (UniProt P03372); test: CCTE_Deisenroth_AIME_384WELL_LUC_Inactive: CCTE's 384-well Estrogen Receptor Transactivation Assay without AIME metabolic competence (ERTA luciferase; metabolism negative), Deisenroth Lab (AID 2284038; active = hit-call score of the fitted dose curve at least 0.9, where 1 is the maximum;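 note: hits raise estrogen receptor luciferase signal so potencies reflect agonists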)
Procedure, shortened: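 Chemicals (10-point series, 0.002 - 200 uM) were incubated 2 hours with alginate-water microsphere lids lacking S9, then the conditioned medium was transferred to VM7Luc4E2 breast cells for 24 hour. Luciferase induction was read by bioluminescence, fitted upward relative to 17beta-estradiol.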

[18] = CCTE_Deisenroth_AIME_384WELL_CTox_Inactive: Cytotoxicity Assessment (CTOX) in CCTE's 384-well Estrogen Receptor Transactivation Assay without AIME metabolic competence (metabolism negative), Deisenroth Lab (AID 2284039; active = hit-call score of the fitted dose curve at least 0.9, where 1 is the maximum;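 note: cell viability via live-cell protease substrate cleaved to fluorescent probe; cells exposed 24 h to medium preincubated 2 h with alginate-water beads without S9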)
Procedure, shortened: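 VM7Luc4E2 human breast cells received conditioned medium from a 2 h incubation of chemical with alginate-water microspheres (no S9), then were exposed 24 h. Viability was read as protease-substrate cleavage to a fluorescent probe; loss of signal was fitted bidirectionally over 0.002–200 uM.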

Measured: AC50

CCCCCCCCCCCC(=O)N(C)CC(=O)O
active: [2] 2900 nM | [3] 20200 nM | [4] 57.6 nM | [5] 613 nM | [6] 14600 nM | [7] 2900 nM | [9] 21600 nM
inactive: [1] | [8]

Oc1ccc(/C=C/c2cc(O)cc(O)c2)cc1
active: [10] 4940 nM | [11] 15200 nM | [12] 70200 nM | [13] 40500 nM

O=C(Oc1ccccc1)c1ccccc1O
active: [17] 53400 nM
inactive: [14] | [15] | [16] | [18]

Nc1cccc(N)n1
inactive: [7] | [8] | [9]
active: [1] 3 nM | [2] 15.4 nM | [3] 3 nM | [4] 3 nM | [5] 45.6 nM | [6] 11.7 nM

CC(=O)OCc1ccccc1
inactive: [14] | [15] | [17] | [18]

CC(C)C(=O)OCCc1ccccc1
active: [7] 21.3 nM
inactive: [1] | [2] | [3] | [4] | [5] | [6] | [8] | [9]

C1CNCCN1
inactive: [14] | [1] | [2] | [3] | [4] | [5] | [6] | [7] | [8] | [9]

Oc1ccc(-c2ccccc2)c(Cl)c1
inactive: [14]

CCCCCCCO
inactive: [14]

CCCCC/C=C\C/C=C\CCCCCCCC(=O)O
inactive: [14] | [15] | [16] | [17] | [18]

Oc1ccccc1Cc1ccccc1O
inactive: [5] | [6] | [7]
active: [1] 159 nM | [2] 8010 nM | [3] 6160 nM | [4] 8530 nM | [8] 156 nM | [9] 5200 nM

CC/C=C\CCOC(=O)c1ccccc1O
active: [5] 3 nM
inactive: [1] | [2] | [3] | [4] | [6] | [7] | [8] | [9]

C=C(C)C1CC=C(C)CC1 (stereo not given)
inactive: [14] | [15] | [16] | [17] | [18]
